Laboratory results as given in ChEMBL document CHEMBL3988442, “University of Dundee, Small-Polar-MMV Screening Library” (2021).

What follows are compounds tested against AMP-activated protein kinase, AMPK (Homo sapiens) (UniProt P54646+O43741+P54619+Q9UGJ0+Q9Y478+Q13131+Q9UGI9) (assay: AMP-dependent Kinase enzyme assay. An in vitro enzyme assay that detects ADP turnover that is directly proportional to AMPK activity. This uses naive AMPK that is activated during the assay with MK-8722). Details: 30 µM.
Assay type: functional
Set-up: scale not given: direction of the effect not stated beside the values

SMILES	Percent Effect
Cc1ccc2occ(CN3CCN(c4ncccn4)CC3)c(=O)c2c1	-1.29%
O=C(NC1CCN(Cc2ccc(F)cc2)CC1)c1ccc2c(c1)CCC2	-2.43%
Cc1cccc(C(C)C)c1NC(=O)NCCN(C(C)C)C(C)C	15.2%
N#CC1(NC(=O)c2ccc(F)cc2OC(F)F)CCOCC1	1.96%
CN(C)S(=O)(=O)N1CC[C@]2(O)CCN(c3cc(C#N)ccn3)C[C@@H]2C1	-3.03%
Cc1cc(C(=O)NCCN2CCC(C)CC2)nn1C(C)(C)C	5.48%
COc1c(C)cnc(CN2CCn3c(C)nnc3C2)c1C	8.91%
COC(=O)c1ccc(N(C(=O)c2cccnc2C)C(C)C)c(C)c1	-5.67%
CCN(CC)CCCNC(=O)Nc1c(C)cccc1C(C)C	4.58%
CC(C)c1nnc2n1CCN(Cc1ccc3c(c1)OCCO3)C2	3.43%
C[C@@H]1CN(S(=O)(=O)N2CCCC2)CC[C@@]1(O)C1CCOCC1	-5.74%
CCOc1cccc(CN(Cc2cnn(C)c2)CC(C)C)c1O	-9.84%
CCc1oc(C(=O)N[C@@H]2c3ccccc3C[C@@H]2O)cc1CN1CCCC1	4.06%
Cc1cc(NC(=O)N2CCC[C@@H]2CO)nn1-c1ccccc1Cl	3.2%
CCc1cc(=O)[nH]c(-c2ccc(NC(C)COC)nc2)n1 (stereo not given)	-2.5%
CN(Cc1ncc(-c2ccccc2C(=O)O)s1)c1ncccn1	-8.09%
Cc1cccc(C)c1NC(=O)NCC1CCCN(C2CCOCC2)C1 (stereo not given)	5.67%
N#CCc1ccc(NC(=O)N[C@H](CO)Cc2ccc(O)cc2)cc1	9.92%
Cc1cc(=O)n2nc(Oc3ccc(C#N)cc3Cl)sc2n1	-3.6%
O=C1CCCCN1CCc1nc(C2(c3ccc(F)cc3)CCOC2)no1 (stereo not given)	0.752%

SMILES	Percent Effect
CC(C)CN(CC(F)(F)F)S(=O)(=O)c1cc(C(N)=O)n(C)c1	-3.17%
CC(C)c1nc(CSc2nnc(-c3cccs3)n2CC(N)=O)no1	-6.28%
CCc1cc(N2CCC(NCCc3ccccc3F)CC2)nc(C)n1	1.26%
COc1ccc2cc(C(=O)NCCNc3ccc(C)nn3)[nH]c2c1	8.22%
CC(C)(C)c1nc(CN2CCCC2c2nnc3ccccn23)no1 (stereo not given)	6.67%
COc1cc(CNC(=O)COC2CCCC2)ccc1O	3.23%
C=Cn1cc(CN2CCC(c3ncc(Cl)cc3S(C)(=O)=O)CC2)c(C)n1	13.4%
Cc1cc(C)n(CC(C)NC(=O)C2(c3ccccc3F)CC2)n1 (stereo not given)	-3.82%
CC(C)c1cc(C2CCN(C(=O)Cn3cnnn3)CC2)[nH]n1	12.8%
Cc1cccc(C(C)C)c1NC(=O)CN(C)C(C)c1nccs1 (stereo not given)	-7.09%
CC(C)[C@]1(O)CN(C(=O)C2(Cn3cccn3)CC2)C[C@H]1C	-3.27%
CN1CCOC(CNC(=O)CCCc2ccccc2)C1 (stereo not given)	-9.04%
CCC(c1ccc(F)cc1F)S(=O)(=O)CCO (stereo not given)	-2.09%
CN(C)CCN(C)C(=O)c1cn(CC2CCCCC2)nn1	10.7%
Cc1cc(NCCc2c(C)n[nH]c2C)nc(-c2cccnc2)n1	-4.66%
COc1ccc(C)c(NC(=O)NCc2ncnn2C)c1	-3.74%
Cc1noc(C)c1CN1CCCC1c1nnc2ccccn12 (stereo not given)	-3.49%
C[C@H](O)c1cnn(-c2ccccc2)c1	3.7%
CS(=O)(=O)N1CC[C@]2(O)CCN(c3ccnc(N)n3)C[C@@H]2C1	-13.7%
Cc1ncsc1C(=O)N1CCCC1c1c(C)nn(C)c1C (stereo not given)	1.43%
